Luc counter = Counterscreen for Luciferase (Kinase-Glo TM) Inhibition | 0.28% of 200,000 active | Kinase-Glo luciferase, ATP luminescence, 8 min | Potency, µM (highest dose often 38.3 µM), most hits filed as inhibitors | AID 1379, 2008; note: nearly all actives have a fitted effect of over 60% in size
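Recombinant Kinase-Glo luciferase, 10 uM ATP (linear range), luciferin; imidazole pH 7.2 / KCl / MgCl2 / Tween / BSA buffer; 8 min RT; luminescence.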
VP16 counter = VP16 counterscreen qHTS for inhibitors of ROR gamma transcriptional activity | Drosophila S2 Gal4-VP16 UAS-luciferase, luminescence, 20 h | Potency, µM (highest dose often 53.6 µM), actives largely listed as inhibitors | 3.5% of 310,000 active;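 note: Gal4-VP16 expression switched on by copper sulfate through the metallothionein promoter; nearly all actives have a fitted effect of over 50% in size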
RORg inh = qHTS for inhibitors of ROR gamma transcriptional activity | Potency, µM (titrated, usually from 53.6 µM), hits mostly inhibitors | Nuclear receptor ROR-gamma (Mus musculus), P51450 | 5.4% of 310,000 active | Drosophila S2 Gal4-RORgamma UAS-luciferase reporter, 20 h; note: nearly all actives have a fitted effect of over 60% in size
Target sequence (P51450 whole entry, looked up, the tested form may be a part): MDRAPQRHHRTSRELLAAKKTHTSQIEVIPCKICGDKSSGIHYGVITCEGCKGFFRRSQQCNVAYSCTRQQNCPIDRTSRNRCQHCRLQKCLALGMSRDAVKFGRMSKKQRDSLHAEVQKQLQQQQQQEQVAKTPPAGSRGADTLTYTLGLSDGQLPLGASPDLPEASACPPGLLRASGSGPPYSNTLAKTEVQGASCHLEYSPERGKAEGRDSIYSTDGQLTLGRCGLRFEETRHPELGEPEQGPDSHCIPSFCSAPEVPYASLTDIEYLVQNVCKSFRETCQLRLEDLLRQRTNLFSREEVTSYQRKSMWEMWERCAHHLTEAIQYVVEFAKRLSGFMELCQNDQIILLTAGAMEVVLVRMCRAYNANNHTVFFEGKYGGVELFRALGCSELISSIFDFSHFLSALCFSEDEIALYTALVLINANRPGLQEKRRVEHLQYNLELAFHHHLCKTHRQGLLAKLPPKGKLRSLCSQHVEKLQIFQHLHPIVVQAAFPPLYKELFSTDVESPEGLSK
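Compounds are pin-transferred onto Drosophila Schneider cells expressing a copper-inducible Gal4–ROR gamma transactivation domain fusion. After 1 hr, copper sulfate is added to 700 uM final; luciferase is read 20 hr later.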
Hits are given with their value; - = inactive; ? = inconclusive; . = no result given; ! = a repeat was not active; [ ] = another dose, or the depositor's remark. Compounds with a hit are over-represented: about 6.4% of the library has one in this group of screens. Calls come from the whole dose curve; as a rule, active = well fitted curve in the direction sought with a large enough effect; inconclusive = small, poorly fitted or top-dose-only effect, or another doubt; inactive = no such curve, though single readings can be large; an effect the other way counts as inactive or inconclusive.

SMILES	Luc counter	VP16 counter	RORg inh
CC1C(=O)OC2C1CC[C@@]1(C)C=CC(=O)[C@@]3(C)O[C@@]213 (some centres undefined)	-	-	?
COc1cc2c(cc1OC)[C@]13CC[N@+]4(C)CC5=CCO[C@H]6CC(=O)N2[C@@H]1C6[C@@H]5C[C@]34O (some centres undefined)	-[7.66 µM]	.	.
COC(C)(C)C	.	-	-
Cc1ccc(C)c(-n2c(C)nc3ccccc3c2=O)c1	.	-	-
Cc1ccc(C(=O)NC(=S)NNS(=O)(=O)c2ccc(C)cc2)cc1	-	?	5.6µM
CC(=O)N1CC[N+](C)(C)CC1	-	-	-
Nc1nc2c(ncn2[C@@H]2O[C@H](CO)[C@@H](O)[C@@H]2O)c(=[SH+])[nH]1.O=[N+]([O-])c1ccc(O)[c]([Hg])c1	2.8µM	.	.
Cn1c(=O)c2[nH]cnc2n(C)c1=O.[CH2-][C@H](Cc1cccc2cc(C(=O)O)c(=O)oc12)OC.[Hg].[OH-]	-[7.66 µM]	.	.
CCOP(=O)(OCC)C(NC(=O)c1ccc(C)cc1)=C(Cl)Cl	-	-	-
N#CN=C1SCCN1Cc1ccc(Cl)nc1	.	-	-
O=C1CCC[C@H]2[C@H]3CCCN4CCCC(=CN12)[C@@H]34	-	-	-
CCCCc1ncc(CN2CCCC(C(=O)c3ccc(SC)cc3)C2)[nH]1 (centres undefined)	-	-	11µM
ClC1=C(Cl)C(Cl)(Cl)C(Cl)=C1Cl	.	?	18µM
Fc1ccc(C(OCCN2CCCC2)c2ccc(Br)cc2)cc1 (centres undefined)	-	-	-
NCCSC(c1ccccc1)c1ccccc1	-[7.66 µM]	.	.
NC(CCl)=N[C@H]1CN2CCC1CC2	-[7.66 µM]	.	.
COc1cc(OC)cc(C(=O)NC(=S)N2C[C@H]3C[C@H](C2)c2cccc(=O)n2C3)c1	.	-	11µM
ClC1=C(Cl)C(Cl)(C2(Cl)C(Cl)=C(Cl)C(Cl)=C2Cl)C(Cl)=C1Cl	.	7.1µM	8.9µM
CC(C)=C[C@H]1[C@@H](C(=O)OCc2cc3c(cc2Cl)OCO3)C1(C)C	-[7.66 µM]	.	.
N#Cc1ccc(/C=C/C(=O)O)cc1	.	-	-
N#CCBr	.	-	-
CN(C)C(=O)Oc1ccc(OCc2nc3ccccc3[nH]2)cc1	11µM	11µM	?
CC1=C2C(=O)[C@@H]3[C@@H](CC=C4C[C@@H](O)CC[C@@]43C)[C@H]2CC[C@@]12O[C@H]1C[C@H](C)CN[C@H]1[C@@H]2C	-[7.66 µM]	.	.
Cn1ncnc2c(=O)n(C)c(=O)nc1-2	-	0.63µM	0.04µM
c1ccc(P(c2ccccc2)c2ccccn2)cc1	.	-	-
SMILES	Luc counter	VP16 counter	RORg inh
c1cc(CN2CC3(CCNCC3)C2)ccn1	-	-	-
Nc1cccc(Cl)c1	.	-	-
C=CCN1C[C@H](C)N([C@H](c2ccc(C(=O)N(CC)CC)cc2)c2cccc(O)c2)C[C@H]1C	-	-	-
COP(=S)(OC)Oc1ccc([N+](=O)[O-])cc1	-	10µM!	11µM!
CCCCNC(=O)n1c(NC(=O)OC)nc2ccccc21	.	-	-
CCCCC/C=C\C/C=C\CCCCCCCCCC(=O)NCCc1ccc(O)c(O)c1	-	-	-
C[n+]1c(-c2ccccc2)c2cc(N)ccc2c2ccc(N)cc21	.	13µM	?
CCOP(=S)(OCC)O/N=C(\C#N)c1ccccc1Cl	.	-	-
CC(=O)OC1CC(OC(C)=O)[C@]2(C)C(CC(OC(C)=O)[C@]3(C)C2CC[C@@]2(C)C(c4ccoc4)C[C@H]4O[C@]432)C1(C)C (some centres undefined)	-	-	?
CC(C)c1nccn1Cc1ccc(Cl)cc1Cl	-[7.66 µM]	.	.
C[N+]1(C)C2CC[C@H]1CC(OC(=O)[C@@H](CO)c1ccccc1)C2 (some centres undefined)	-[7.66 µM]	-	-[10 µM]
N#CC(C#N)=Cc1ccc(O)c(O)c1	-	14µM!	16µM
O=C1NC(=O)N(c2ccccc2)C(=O)/C1=C\c1ccc([N+](=O)[O-])s1	.	-	-
Cc1c(O)c(O)cc2c1CC=C1[C@]3(C)CC[C@]4(C)CC[C@@](C)(C(=O)O)CC4[C@]3(C)CC[C@]12C (some centres undefined)	-	13µM	?
CN1Cc2c(ccc3c2OCO3)[C@@H]2[C@@H](O)Cc3cc4c(cc3[C@@H]21)OCO4	-	-	-
O=c1[nH]sc2cc(F)ccc12	-	2.8µM	2.2µM

Compound activity deposited in PubChem by National Center for Advancing Translational Sciences (NCATS).
